The record followed here is PubChem BioAssay AID1159506 (National Center for Advancing Translational Sciences (NCATS), 2015).

Over roughly 59,000 sequences, the read-out has its median near -0.00055; the lowest 2% begin near -2. This excerpt belongs to a sample that is enriched for the lowest values.

The experiment in a line: Identification of proteins required for the processing of the EWS-FLI1 nascent transcript.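 Also: robust z of luciferase light less the median z of siRNAs with the same seed.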 As to conditions: TC32 Ewing sarcoma NR0B1-luc vs CMV-luc (EWS-FLI1 target promoter against control promoter), 48 h; screened at 20 nM (by protocol). The method, boiled down: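 TC32 Ewing sarcoma cells carrying NR0B1-promoter or CMV-promoter luciferase reporters were reverse-transfected with single siRNAs at 20 nM, three per gene genome-wide. Luminescence was read after 48 h and normalized to non-targeting controls.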
Sequence AAUGUUCCUAUUUAUUUCG against RNF214 registered a seed-corrected z-score of -0.629. In turn, UAAUAGACCACGGAGUCUU against TMEM130 returned a seed-corrected z-score of -3.42. The result for UCCGAAAGCACCACGAUGA against SIGIRR reads 0.222; that for UUCUUGUUGGAUAAUGCUG against RFX8, 0.126; that for AAAUAGACAAAUAGGAUCC against PSMD12, -2.98. The same measure for AUCGUGAAGAGAUACUCCG against MAPKBP1: 0.318; for UAAGUUCUUGUAUCUUCCC against ATP6V1G3: 0.313. Regarding UCUAGGGUCACUGUGACGG against RGS9BP, the seed-corrected z-score worked out at -0.834. The same measure for AUAGGUUCCUCUAUAUGUG against ZNF396: 1.53; for ACAGUAAUCCAUAUGGAGG against GPR139: 0.177. The same measure for AAAAGUGGAACUUCUUCUC against TTLL8: -2.21; for UGUAGUAACAGAGCCACGC against PPY: 0.227.

For UUUCAUAGAAUCUAUCCAG against C20orf196, the seed-corrected z-score was 0.184.

Turning to UUUAGCAACAGAGUCCACC against MAP2K6, the seed-corrected z-score was 0.538. The same measure for UAAUUGUCAUUACUAAGUG against SLC17A6: -0.508; for AAAGGACUGAUGUCUAACC against DHX15: 0.0405; for UUCAUAUAUACUCUGAUUC against C1DP3: 0.587. The result for AAACGAUCCAUAUAGUCCG against MIER3 reads 0.02.

Sequence UCAGCUUCUACUCCGGUCU against DAPP1 returned a seed-corrected z-score of -1.25.

“UUUCAGCUUCUUGUACUGG against ROCK1P1” had a seed-corrected z-score of -2.99.

For UAUACUCGAAAUGUGGUUC against KIAA1586, the seed-corrected z-score is -0.337. UACCCGGAAAAGUAAAUCC against ROBO2 came in with a seed-corrected z-score of 0.288.

In turn, UCUAUGUCGGGAUCGGUGC against LINC00467 had a seed-corrected z-score of 0.416. On to UUGGGUAAAAUGUCCACUC against SPATS1, for which the seed-corrected z-score was -2.28.

As to UGUACAAUGAGGAAGCUUC against LOC728903, the seed-corrected z-score was -0.125.

Sequence AAACCUAUUCCUUCCAUUU against ARL6IP5 had a seed-corrected z-score of 0.0394.

The sequence UACUCGGUAAAUGUACUGG against ADH7 had a seed-corrected z-score of 0.328. The result for UCGCUGUCGAGCAGUAAGC against INO80B reads -2.1; that for AUUACUUCGAGACUUGCUG against LCLAT1, -0.482; that for UCGAUGUACACUUUGAGGC against B3GNT8, 0.222.

For UGACAUACUUCGUAAGUCC against ERLEC1, the seed-corrected z-score is 0.555. The same measure for UUCUAAACAACUCUUGGAC against RPUSD4: -0.962; for AUGUCCUUAAAUUCACUCU against GJB2: -2.43. For ACUGUUCCCAACAAGGUCC against UBXN4, the seed-corrected z-score stood at 1.66.

Regarding UGCAGUUUGACGGUGCCUC against TMEM204, the seed-corrected z-score was -0.467. On to AUCGAUCUAGUUUAAUUCC against DGKE, for which the seed-corrected z-score was -0.537.

Regarding AUACAUGUCAGCUGAGUAG against POU2AF1, the seed-corrected z-score is -0.413. The result for UGAGGUUAGAGCACUGCAC against CCDC87 reads -0.47; that for UAGGAAACCAAGCACAUCU against SH3BGRL, 1.88; that for UCAUUAGACAUAACAUUGC against ALG13, 0.117. The result for UGGAAUAUGACUCUUUGCC against STRA8 reads -0.991. The result for UCUGUGUCCACAGAGCCGU against GPR78 reads -2.26. UAGUGGAUAUAUCUCGGCC against YLPM1 came in with a seed-corrected z-score of 0.196. Take AACAGCUCUCUGGUAAGCG against RPS23P8: the seed-corrected z-score is -0.758. The result for AUUCAUAGAAGUAUUCUGC against WIF1 reads -0.598; that for UCCGCAGUUCCUUAAGUGG against LOC401589, 0.0579; that for UUUCAGCUAAUGCAUUUUG against VIP, -3.11.

Consider UUUUGGACAGGACCGUUGG against SEC24A, for which the seed-corrected z-score is 0.282. The same measure for AUAAGACUGACCUUGGUUG against TFCP2L1: -2.59; for UUAUCGUCAUGGUAAACAC against GXYLT1: 0.378. As to UUUCUUCCUGUGCACGUCA against OXCT2, the seed-corrected z-score was -0.277. As for UGACCGUUUCGGAUGAUGG against ATP2B4, the seed-corrected z-score amounted to 0.168. On to UAUGUGCACACGGUCUUGA against NRN1, for which the seed-corrected z-score was -1.7. The result for AGGGUUGACAUGGAACUGC against FITM1 reads 0.313. The result for UUCGUUGUCUCGAAGGGCU against TRAPPC2L reads -2.92; that for UUUCUGAUCAUCUUGGUCC against SAFB, -0.16; that for AUGGGUAAGAUGUAUGUUG against ZFAND1, -0.296. The result for UAAGAAAUGAUGCUCAAUG against LMAN1L reads -0.257; that for UUAUCACCCAUAGGAGCCU against LOC400965, 0.18; that for UAAGUAGAUGGAGGACACC against MRGPRF, -2.16. Sequence UGGGAUGAGAGACUCCUCC against C6orf25 yielded a seed-corrected z-score of -0.121. The same measure for UUCAGAGUAAUGUCGACAU against RPL9: -0.525.

In turn, UAAGUAUAACCAUCUGUUC against OR6C2 registered a seed-corrected z-score of 0.149. The result for UUGAUUUUCUCCUCCAUCC against JAKMIP1 reads -0.126. Regarding UAGGCAAAAACAGUCCACC against B3GNT8, the seed-corrected z-score was -0.0844. The result for ACAGGUGCAUUGGACUUGG against KCTD15 reads -3.06; that for UAUCAGACAAUUCAUCCGG against LONRF2, -0.662; that for UGAGAUUUGAUGAUUCUGC against OR7E24, 0.344. Regarding UAACUUAUCUAAACUACUC against SPAG9, the seed-corrected z-score is -0.547. Consider UUCUCUAGGAUGGAAAACC against LOC728752, for which the seed-corrected z-score turned out to be 0.253.

In turn, UCCUGCUACAUUUACAUCG against FERMT1 returned a seed-corrected z-score of -3.31. The same measure for UUUGCGAUGUUCCUCUUCC against GOLIM4: 0.684; for UUUAUCACCAGGUUAAGCC against GLUD1: -0.205. The result for UAAUCAUCCCGACCAACGC against P2RY10 reads -0.625.

Take AUAAGCAACACCAUUAUGG against BOLL: the seed-corrected z-score was 1.08. The result for ACCGUUACAUAUUCUAUCC against SUPT6H reads -4.84; that for UAUUGACCAAGAUCACAUG against FASTKD2, 0.878; that for UAGGUAAUAAUUCACAAUG against CCL19, -0.226. The same measure for UUCUUUCCAAACGCAAGAU against RPRML: -2.78; for UAGUCAACAAUGUCACAUC against ELOVL7: -0.576. The same measure for AUUGAUGUAUGACUCUUCC against DDX55: -0.91. Regarding UUUACUGGGAUAGUUAAUC against C2CD4A, the seed-corrected z-score was 1.08. The same measure for UAUGAUUAAGAAUGAAACC against OR6C1: 0.426.

Sequence UCUAAUCCAAGUUCUACUG against AKAP5 displayed a seed-corrected z-score of -0.304.
